# Reference: PubChem BioAssay AID652197 (Broad Institute, 2013)
# Hit rate of the full screen: of about 340,000 compounds, about 500 (0.15%) were called active.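 The calls were made as follows: active = mean replicate inhibition of at least 30%, or all replicates individually reaching that 30% level; inactive = mean below 30% and not every replicate reaching it.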 Many of the other results were omitted from the sample, so actives are more common in it than they were.
# Target: Endoplasmic reticulum aminopeptidase 1 (Homo sapiens) (UniProt Q9NZ08)
# Experiment: human ERAP1 aminopeptidase inhibitors, primary screen, biochemical, single point, plate reader (AID 652197);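 also: 0% = neutral control wells and 100% = L-leucinethiol positive control wells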
# Details: recombinant ERAP1, Leu-AMC fluorescence, 60 min; at 10.7 µM; hits give high values
# Endoplasmic reticulum aminopeptidase 1 (Homo sapiens), sequence (Q9NZ08 whole entry, looked up): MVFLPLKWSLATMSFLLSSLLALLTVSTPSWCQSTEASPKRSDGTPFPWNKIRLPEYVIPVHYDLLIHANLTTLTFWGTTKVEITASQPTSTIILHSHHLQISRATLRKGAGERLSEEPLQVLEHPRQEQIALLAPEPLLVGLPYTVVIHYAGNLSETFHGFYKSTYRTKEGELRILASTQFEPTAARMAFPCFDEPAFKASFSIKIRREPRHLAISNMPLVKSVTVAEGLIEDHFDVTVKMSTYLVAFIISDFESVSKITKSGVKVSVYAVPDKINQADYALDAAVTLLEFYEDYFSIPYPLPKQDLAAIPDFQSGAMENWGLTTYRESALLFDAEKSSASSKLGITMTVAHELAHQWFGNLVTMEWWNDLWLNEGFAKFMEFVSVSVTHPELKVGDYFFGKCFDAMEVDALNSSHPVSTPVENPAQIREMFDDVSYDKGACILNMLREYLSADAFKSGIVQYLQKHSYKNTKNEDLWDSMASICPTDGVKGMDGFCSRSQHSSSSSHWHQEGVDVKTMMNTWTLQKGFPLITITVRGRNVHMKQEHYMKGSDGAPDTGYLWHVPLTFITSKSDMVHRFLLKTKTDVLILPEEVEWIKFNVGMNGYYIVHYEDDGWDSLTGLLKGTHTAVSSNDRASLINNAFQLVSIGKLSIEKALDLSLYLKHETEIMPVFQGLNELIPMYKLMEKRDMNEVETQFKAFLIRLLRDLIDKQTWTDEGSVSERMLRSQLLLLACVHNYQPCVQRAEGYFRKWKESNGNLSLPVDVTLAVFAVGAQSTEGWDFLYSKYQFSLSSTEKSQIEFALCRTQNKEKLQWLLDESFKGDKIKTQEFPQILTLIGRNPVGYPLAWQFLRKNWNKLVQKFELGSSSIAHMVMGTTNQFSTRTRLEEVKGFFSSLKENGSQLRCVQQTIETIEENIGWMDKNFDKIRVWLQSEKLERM
row,SMILES,inhibition
1,COc1ccc(NC(=O)N2CC(=O)N3[C@H](CO)[C@@H](c4ccc(-c5ccc(C)cc5)cc4)[C@H]3C2)cc1,1.13% (inactive)
2,CC(=O)N1Cc2cc(C(=O)NCc3cc(F)cc(F)c3)nc(-c3cccc(C4=CCCC4)c3)c2[C@@H]1CCO,3.25% (inactive)
3,CO[C@H]1CN(C)C(=O)c2ccc(NC(=O)CC(F)(F)F)cc2OC[C@H](C)N(C(=O)C2CC2)C[C@H]1C,1.15% (inactive)
4,COc1ccc(S(=O)(=O)Nc2ccc3c(c2)C(=O)N([C@@H](C)CO)C[C@H](C)[C@H](CN(C)S(=O)(=O)c2c(C)noc2C)OCCCC[C@@H](C)O3)cc1,-3.22% (inactive)
5,CCC(CC)NC(=O)/C=C/c1cccc([N+](=O)[O-])c1,4.03% (inactive)
6,COc1ccc(NC(=O)N(C)C[C@@H]2OCCCC[C@@H](C)Oc3ccc(NS(C)(=O)=O)cc3C(=O)N([C@@H](C)CO)C[C@H]2C)cc1,4.38% (inactive)
7,CC(C)c1cn(CC[C@@H]2CC[C@@H](NC(=O)C3CC3)[C@H](CO)O2)nn1,-4.66% (inactive)
8,CCNC(=O)Nc1ccc2c(c1)C(=O)N(C)[C@H]1CC[C@@H](CC(=O)N[C@@H](C)c3ccccc3)O[C@H]1CO2,-1.42% (inactive)
9,CN1CCN(C(=O)C[C@H]2CC[C@H]3[C@@H](COC[C@H](O)CN3CC3CCCC3)O2)CC1,1.07% (inactive)
10,C[C@@H]1CN([C@H](C)CO)C(=O)Cc2cc(NC(=O)CCC(F)(F)F)ccc2O[C@@H]1CN(C)CC1CCCCC1,0.143% (inactive)
11,O=C(C[C@H]1C=C[C@H](NC(=O)Nc2cc(F)ccc2F)[C@@H](CO)O1)NCc1ccccn1,-1.22% (inactive)
12,Cn1c(=O)[nH]c(=O)c2c1[nH]c(=S)n2Cc1ccccc1,30.6% (active)
13,O=C(C[C@@H]1CC[C@H](NC(=O)CN2CCOCC2)[C@@H](CO)O1)NCCc1ccccc1,0.528% (inactive)
14,CCCNC(=O)Nc1ccc2c(c1)C(=O)N(C)C[C@H](OC)[C@H](C)CN[C@@H](C)CO2,-2.85% (inactive)
15,O=C(C[C@H]1CC[C@H]2NC[C@@H](O)COC[C@@H]2O1)NCCN1CCCC1,1.06% (inactive)
16,CN1CCCc2nc(-c3ccccc3)ccc21,0.84% (inactive)
17,COc1ccc2c3c(n(C)c2c1)[C@@H](CO)N(C(=O)Nc1cccc(F)c1)CC31CCN(Cc2nccs2)CC1,-1.39% (inactive)
18,COc1cccc2c1C(=O)c1c(O)c3c(c(O)c1C2=O)CC(O)(C(C)=NNC(=O)c1ccc(Cl)c(Cl)c1)CC3OC1CC(N)C(O)C(C)O1 (centres undefined),42% (active)
19,C[C@@H]1CN([C@@H](C)CO)C(=O)c2cc(C#CC3CCCCC3)cnc2O[C@H]1CN(C)C(=O)Cc1ccccn1,4.3% (inactive)
20,NCC[C@H]1CC[C@H](NC(=O)C2CC2)[C@@H](CO)O1,2.22% (inactive)
21,CCCN1C[C@H](C)[C@@H](OC)CN(C)C(=O)c2ccc(NC(=O)c3cnccn3)cc2OC[C@H]1C,4.52% (inactive)
22,CC(C)NC(=O)N1[C@H](C(=O)N2CCc3ccccc3C2)[C@@H](CO)[C@@H]2Cn3c(cccc3=O)[C@@H]21,0.844% (inactive)

row,SMILES,inhibition
1,Cc1ccc(CNC(=O)COC(=O)C2CCC2)cc1,1.31% (inactive)
2,CCCNC(=O)C[C@H]1C[C@H]2c3cc(NC(=O)COC)ccc3O[C@H]2[C@H](CO)O1,0.774% (inactive)
3,COC(=O)/C=C\C(=O)Nc1cccc([N+](=O)[O-])c1,33.8% (active)
4,C[C@@H]1CN([C@@H](C)CO)C(=O)c2c(c3ccccc3n2C)-c2ccccc2CO[C@@H]1CN(C)Cc1ccc2c(c1)OCCN2C,2.84% (inactive)
5,O=C(CCN1CCCCC1)NCC[C@@H]1CC[C@H](NS(=O)(=O)c2cccc(Cl)c2)[C@H](CO)O1,-1.39% (inactive)
6,COc1ccc(CCNC(=O)COC(=O)c2cnc(Cl)c(Cl)c2)cc1,-0.478% (inactive)
7,CCC(=O)N1CC2(C1)[C@@H](c1ccc(C3=CCCC3)cc1)[C@@H](CO)N2C(=O)COC,-3.58% (inactive)
8,C[C@@H]1CN([C@H](C)CO)C(=O)c2cc(NS(C)(=O)=O)ccc2O[C@H]1CN(C)C(=O)Nc1cccc2ccccc12,0.237% (inactive)
9,CO[C@H]1CN(C)C(=O)c2ccc(NC(=O)C3CC3)cc2OC[C@@H](C)N(C(=O)CN2CCOCC2)C[C@H]1C,5.08% (inactive)
10,CO[C@@H]1CN(C)C(=O)c2cc(NC(=O)NC3CCCCC3)ccc2OC[C@@H](C)N(C(C)=O)C[C@H]1C,1.39% (inactive)
11,Cc1noc(C)c1S(=O)(=O)N(C)C[C@H]1Oc2c(NC(=O)c3cnccn3)cccc2C(=O)N([C@H](C)CO)C[C@H]1C,5.55% (inactive)
12,C[C@H]1CN([C@@H](C)CO)C(=O)c2cc(NC(=O)Cn3cnnn3)ccc2O[C@H]1CN(C)S(C)(=O)=O,-0.7% (inactive)
13,Cc1ccccc1S(=O)(=O)N1[C@H](C#N)[C@H](c2ccccc2)[C@@H]1CO,1.23% (inactive)
14,COc1ccc2c(c1)c(=Cc1ccc(N(C)C)cc1)c1cc(-c3ccccc3)[n+](C)n12,48.3% (active)
15,COc1ccc(NC(=O)N2CC(=O)N3[C@H](CO)[C@@H](c4ccc(C#CCC5CCCC5)cc4)[C@H]3C2)cc1,-1.79% (inactive)
16,COc1ccccc1S(=O)(=O)N[C@@H]1CC[C@H](CC(=O)N2CCOCC2)O[C@@H]1CO,-0.783% (inactive)
17,CO[C@H]1CN(C)C(=O)c2ccc(NC(=O)c3ccc4c(c3)OCO4)cc2OC[C@@H](C)NC[C@@H]1C,0.503% (inactive)
18,CCCC#Cc1ccc([C@@H]2[C@@H](CO)N3C(=O)CN(C(=O)Nc4cccc(F)c4)C[C@H]23)cc1,-1.93% (inactive)
19,COc1ccccc1C#Cc1ccc([C@@H]2[C@H](CO)N3CCCCN(CCC(F)(F)F)C[C@@H]23)cc1,-1.03% (inactive)
20,O=C(NC1=CC(=O)c2ccccc2C1=O)c1ccccc1,2.97% (inactive)
21,CN(C)C(=O)c1cccc(-c2ccc([C@H]3[C@@H](CO)N4C(=O)CN(C(=O)C5CC5)C[C@@H]34)cc2)c1,0.435% (inactive)
22,Nc1nc2c(ncn2[C@@H]2O[C@H](C(=O)N[C@H](Cc3ccccc3)C(=O)NCC3CCCCC3)[C@@H](O)[C@H]2O)c(=O)[nH]1,2.44% (inactive)
